Experimental data reported in PubChem BioAssay AID1159580 (chemical genetic matrix, 2015).
Values joined by “and” are separate entries in the source; they are usually repeats but may differ in a detail not shown here. Equal entries are not always repeated. Hit rate of the full screen: of about 5,500 compounds, about 2,000 (36%) were called active. Not shown: some 18% with an inconclusive outcome. Rule as the data show it: active = normalized growth mostly below about 0.91 (no sharp cut-off); inconclusive = no clear call, values can overlap the other calls; inactive = mostly above about 0.92. Some of the results follow.

Assay: chemical genetic growth profiling, strain panel (AID 1159580);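 also: tested at 20 µM; growth read once vehicle control cultures reached saturation at 30 °C; 1 = growth at the plate median or of vehicle wells; lower values mean less growth of the strain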
Settings: growth OD

Measured: normalized growth

Nc1c2c(nc3ccccc13)CCCC2
inactive: S. cerevisiae deletion strains, locus YKL068W, active compounds read low 1.01 | S. cerevisiae deletion strains, locus YKL085W, strain MDH1 (second series), active compounds read low 1.01 | S. cerevisiae deletion strains, locus YKL085W, strain MDH1, active compounds read low 1.01 | S. cerevisiae deletion strains, locus YKL160W, strain elf1, active compounds read low 1.01 | S. cerevisiae deletion strains, locus YKL190W, strain CNB1, active compounds read low 1.02 | S. cerevisiae deletion strains, locus YKR001C, strain vps1, active compounds read low 0.998 | S. cerevisiae deletion strains, locus YKR026C, strain gcn3, active compounds read low 0.986 | S. cerevisiae deletion strains, locus YKR091W, strain srl3, active compounds read low 0.994 | S. cerevisiae deletion strains, locus YLL001W, strain dnm1, active compounds read low 0.989 | S. cerevisiae deletion strains, locus YLL026W, active compounds read low 0.99 | S. cerevisiae deletion strains, locus YLL041C, strain sdh2, active compounds read low 0.982 | S. cerevisiae deletion strains, locus YLR027C, strain aat2, active compounds read low 0.984 | S. cerevisiae deletion strains, locus YLR039C, strain RIC1, active compounds read low 1.09 | S. cerevisiae deletion strains, locus YLR058C, strain SHM2, active compounds read low 1.02 | S. cerevisiae deletion strains, locus YLR102C, strain apc9, active compounds read low 1.01 | S. cerevisiae deletion strains, locus YLR113W, strain HOG1, active compounds read low 1.02 | S. cerevisiae deletion strains, locus YLR221C, strain rsa3, active compounds read low 0.963 | S. cerevisiae deletion strains, locus YLR258W, strain gsy2, active compounds read low 1 | S. cerevisiae deletion strains, locus YLR262C, strain YPT6 (second series), active compounds read low 1.01 | S. cerevisiae deletion strains, locus YLR262C, strain YPT6, active compounds read low 1.1 | S. cerevisiae deletion strains, locus YLR268W, strain sec22, active compounds read low 1.01 | S. cerevisiae deletion strains, locus YLR320W, strain mms22, active compounds read low 0.947 | S. cerevisiae deletion strains, locus YLR330W, strain CHS5, active compounds read low 1.01 | S. cerevisiae deletion strains, locus YLR342W, strain FKS1 (second series), active compounds read low 1 | S. cerevisiae deletion strains, locus YLR342W, strain FKS1, active compounds read low 0.999 | S. cerevisiae deletion strains, locus YLR357W, strain rsc2, active compounds read low 0.994 | S. cerevisiae deletion strains, locus YLR370C, strain arc18, active compounds read low 1.01 | S. cerevisiae deletion strains, locus YLR371W, strain rom2, active compounds read low 1.03 | S. cerevisiae deletion strains, locus YLR384C, strain iki3, active compounds read low 0.99 | S. cerevisiae deletion strains, locus YLR418C, strain cdc73, active compounds read low 1.03 | S. cerevisiae deletion strains, locus YML016C, strain PPZ1, active compounds read low 1.01 | S. cerevisiae deletion strains, locus YML032C, strain rad52, active compounds read low 1.01 | S. cerevisiae deletion strains, locus YML120C, strain ndi1, active compounds read low 1 | S. cerevisiae deletion strains, locus YML124C, strain tub3, active compounds read low 1.02 | S. cerevisiae deletion strains, locus YMR058W, strain fet3, active compounds read low 0.979 | S. cerevisiae deletion strains, locus YMR078C, strain ctf18, active compounds read low 1.02 | S. cerevisiae deletion strains, locus YMR125W, strain sto1, active compounds read low 1.01 | S. cerevisiae deletion strains, locus YMR129W, active compounds read low 0.99 | S. cerevisiae deletion strains, locus YMR205C, strain PFK2, active compounds read low 1.01 | S. cerevisiae deletion strains, locus YMR223W, strain ubp8, active compounds read low 1.01 | S. cerevisiae deletion strains, locus YMR231W, strain pep5, active compounds read low 0.976 | S. cerevisiae deletion strains, locus YMR263W, strain SAP30, active compounds read low 1.01 | S. cerevisiae deletion strains, locus YMR307W, strain GAS1, active compounds read low 0.999 | S. cerevisiae deletion strains, locus YNL067W, strain RPL9B, active compounds read low 0.998 | S. cerevisiae deletion strains, locus YNL071W, strain lat1, active compounds read low 1 | S. cerevisiae deletion strains, locus YNL128W, strain TEP1, active compounds read low 1.01 | S. cerevisiae deletion strains, locus YNL153C, strain GIM3, active compounds read low 0.994 | S. cerevisiae deletion strains, locus YNL175C, strain NOP13, active compounds read low 0.99 | S. cerevisiae deletion strains, locus YNL183C, strain NPR1, active compounds read low 0.954 | S. cerevisiae deletion strains, locus YNL197C, strain WHI3, active compounds read low 1.01 | S. cerevisiae deletion strains, locus YNL209W, strain ssb2, active compounds read low 1.01 | S. cerevisiae deletion strains, locus YNL224C, strain SQS1, active compounds read low 0.995 | S. cerevisiae deletion strains, locus YNL233W, strain BNI4, active compounds read low 0.999 | S. cerevisiae deletion strains, locus YNL250W, strain rad50, active compounds read low 1.03 | S. cerevisiae deletion strains, locus YNL271C, strain bni1, active compounds read low 1.02 | S. cerevisiae deletion strains, locus YNL298W, strain CLA4, active compounds read low 1.02 | S. cerevisiae deletion strains, locus YNL307C, strain MCK1, active compounds read low 1.02 | S. cerevisiae deletion strains, locus YNL322C, strain KRE1 (second series), active compounds read low 1.01 | S. cerevisiae deletion strains, locus YNL322C, strain KRE1, active compounds read low 1.01 | S. cerevisiae deletion strains, locus YNR049C, strain mso1, active compounds read low 0.975 | S. cerevisiae deletion strains, locus YNR052C, strain pop2, active compounds read low 1 | S. cerevisiae deletion strains, locus YOL006C, strain TOP1, active compounds read low 1.05 | S. cerevisiae deletion strains, locus YOL012C, strain htz1 0.82 | S. cerevisiae deletion strains, locus YOL147C, strain pex11, active compounds read low 1.01 | S. cerevisiae deletion strains, locus YOR001W, strain rrp6, active compounds read low 0.925 | S. cerevisiae deletion strains, locus YOR061W, strain CKA2, active compounds read low 1.02 | S. cerevisiae deletion strains, locus YOR069W, strain VPS5, active compounds read low 1.01 | S. cerevisiae deletion strains, locus YOR070C, strain gyp1, active compounds read low 0.975 | S. cerevisiae deletion strains, locus YOR080W, strain dia2, active compounds read low 0.969 | S. cerevisiae deletion strains, locus YOR083W, strain WHI5 (second series), active compounds read low 0.962 | S. cerevisiae deletion strains, locus YOR083W, strain WHI5, active compounds read low 0.994 | S. cerevisiae deletion strains, locus YOR106W, strain vam3, active compounds read low 0.997 | S. cerevisiae deletion strains, locus YOR136W, strain idh2, active compounds read low 1.02 | S. cerevisiae deletion strains, locus YOR144C, strain elg1, active compounds read low 1.02 | S. cerevisiae deletion strains, locus YOR184W, strain ser1, active compounds read low 1.04 | S. cerevisiae deletion strains, locus YOR231W, strain MKK1, active compounds read low 0.985 | S. cerevisiae deletion strains, locus YOR265W, strain rbl2, active compounds read low 0.99 | S. cerevisiae deletion strains, locus YOR270C, strain vph1, active compounds read low 0.888 | S. cerevisiae deletion strains, locus YOR290C, strain snf2, active compounds read low 0.971 | S. cerevisiae deletion strains, locus YOR316C, strain cot1, active compounds read low 1.02 | S. cerevisiae deletion strains, locus YPL051W, strain arl3, active compounds read low 0.951 | S. cerevisiae deletion strains, locus YPL055C, strain LGE1, active compounds read low 1.02 and 0.992 | S. cerevisiae deletion strains, locus YPL078C, strain atp4, active compounds read low 1.02 | S. cerevisiae deletion strains, locus YPL106C, strain sse1, active compounds read low 0.982 | S. cerevisiae deletion strains, locus YPL240C, strain hsp82, active compounds read low 0.987 | S. cerevisiae deletion strains, locus YPL241C, strain CIN2, active compounds read low 1.01 | S. cerevisiae deletion strains, locus YPL256C, strain CLN2, active compounds read low 0.995 | S. cerevisiae deletion strains, locus YPR119W, strain clb2, active compounds read low 1.01 | S. cerevisiae deletion strains, locus YPR141C, strain kar3, active compounds read low 1.01 | S. cerevisiae deletion strains, locus YPR163C, strain tif3, active compounds read low 1.01 | S. cerevisiae deletion strains, locus YPR167C, strain met16, active compounds read low 1.02 | S. cerevisiae deletion strains, strain wtn01, active compounds read low 1.02 | S. cerevisiae strains, strain wild type, active compounds read low 1.02
active: S. cerevisiae deletion strains, locus YNL248C, strain rpa49, active compounds read low 0.84
